# Source: PubChem BioAssay (NCATS)
# Records with an inconclusive call do not appear. Where a call stands in place of a potency, no number is given. Active and inactive are the calls of the source. Unless noted, calls follow the shape of the dose curve; as a rule, active = well fitted curve in either direction with a large enough effect (not every such curve was filed as active); inconclusive = small, poorly fitted or top-dose-only effect, or another doubt; inactive = flat fitted curve, though single readings scatter.
# Tests used:
# [1] = AP1 Signaling Pathway (AID 357);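 also: ME-180 reporter cells stimulated with EGF at its EC50 level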
# How it was run: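 Beta-lactamase reporter under AP-1 response element, ME-180 background. Stimulus: EC50 EGF. Compound exposure 5 h, 37 °C. Detection: CCF4, 2.5 h RT, 460/530 nm. Values: AC50 from titration.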
# [2] = biological target: Cytochrome P450 1A2 (Homo sapiens) (UniProt P05177); experiment: p450-cyp1a2 (AID 410; calls by dose curve; also: potency is read from the fitted curve at half-maximal effect)
# How it was run: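 Inhibition was calculated relative to 57 uM furafylline (full inhibition). The reaction used human CYP1A2 at 20nM with Luciferin-ME at its Km, 100uM, driven by an NADPH-regenerating system for 60 min at room temperature.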
# [3] = NFAT Signaling Pathway (AID 444); conditions: Jurkat NFAT-bla M1, carbachol, beta-lactamase ratio, 5 h; at 17.2 µM (top of the series) unless noted;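 also: carbachol stimulus at about its EC50 of 1 µM final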
# How it was run: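 Read-out: CCF4 FRET ratio (460 nm/530 nm) after 1 h RT dye loading, used for %activity and AC50 from titration series. Cells: Jurkat NFAT-β-lactamase/M1 line, treated with compound plus 1 uM carbachol for 5 h, 37 °C.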
# [4] = Stat Signaling Pathway (AID 446);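 also: ME-180 cervical cancer cells given 40 pM IL-6 alongside compound; SIE-controlled beta-lactamase reporter measured as 460/530 nm FRET emission ratio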
# How it was run: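 ME-180 cells carrying a SIE-driven beta-lactamase reporter are stimulated with 40 pM IL-6 for 5 h at 37C in the presence of compound. The 460/530 nm FRET substrate ratio is read after 2.5 h at RT. Data are normalised to 300 pM IL-6 and to 125 nM JAK inhibitor controls.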
# [5] = biological target: Glucocorticoid receptor (Homo sapiens) (UniProt P04150); experiment: GR-GFP Redistribution (AID 450;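 active = compounds whose dose series gives a full or clear partial fitted curve of increased nuclear translocation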; also: potency is read from the fitted curve at half-maximal effect); conditions: U2OS GR-GFP nuclear translocation, laser cytometry, 2 h
# [6] = biological target: Mitogen-activated protein kinase 10 (Mus musculus) (UniProt Q61831); experiment: JNK3 AlphaScreen Assay (AID 530);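 also: kinase came from lysate of stimulated human HepG2 cells; signal reports phosphorylation of biotinylated GST-cJun 1-79 at Ser73 with 10 µM ATP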
# How it was run: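 Room-temperature AlphaScreen kinase assay; pre-activated HepG2 lysate as JNK3 source, biotin-GST-cJun(1-79) substrate, 10 uM ATP, compound 15 min preincubation.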
# [7] = biological target: 3',5'-cyclic-AMP phosphodiesterase 4B (Homo sapiens) (UniProt Q07343); experiment: qHTS Assay for Inhibitors of PDE-IV (AID 607; active = well fitted activation curve with a large enough effect in the main read-out, with a control signal flat, not every such curve was filed as active)
# How it was run: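 HEK293 ACTOne cells with CNG channel (1000/well), endogenous PDE4; membrane potential dye, compounds up to 22.9 uM final. Fluorescence Ex 535/Em 590; RO 20-1724 (100 uM final) as reference.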
# [8] = qHTS Assay for Lipid Storage Modulators (AID 1519; calls by dose curve); conditions: Drosophila S3 cells, BODIPY lipid droplet/cell ratio, laser cytometry, cells loaded with oleic acid
# How it was run: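 Cells seeded at 5,000 per well were treated with compounds over a concentration series and loaded with oleic acid (400 uM, as added). Lipid droplet fluorescence (488 nm excitation, 500-530 nm channel) was read by laser-scanning cytometry and normalized to 20 uM Triacsin C.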
# [9] = biological target: ATP-dependent 6-phosphofructokinase (Trypanosoma brucei brucei) (UniProt O15648); experiment: qHTS Assay to Find Inhibitors of T. brucei phosphofructokinase: hit validation (AID 492961; active = well fitted curve in the direction sought with a large enough effect; an effect the other way counts as inactive or inconclusive;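 also: luminescence reports ADP formed as PFK phosphorylates fructose-6-phosphate with ATP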)
# How it was run: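 In this biochemical qHTS validation, titrated compounds were tested against 1.25 nM PFK with 0.1 mM ATP and 0.5 mM F6P. Percent activity came from controls lacking or containing enzyme.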
# [10] = biological target: Ubiquitin carboxyl-terminal hydrolase 1 (Homo sapiens) (UniProt O94782); experiment: Inhibitors of USP1/UAF1: Pilot qHTS (AID 504865; active = well fitted curve in the direction sought with a large enough effect; an effect the other way counts as inactive or inconclusive;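 also: rhodamine fluorescence freed from ubiquitin-rhodamine substrate followed over time; top concentration of the series differs between compounds; nearly all actives have a fitted effect of over 35% in size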)
# How it was run: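 1nM USP1/UAF1 + cpd, 15 min RT; start w/ Ub-Rho 150nM final; kinetic FL 480/540 nm, 6 reads q60 s. Buffer 50mM HEPES pH 7.8, 0.5mM EDTA, 1mM TCEP, 0.01% Tween-20, 0.1 mg/ml BSA.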
# [11] = biological target: Luciferin 4-monooxygenase (Photinus pyralis) (UniProt P08659); experiment: Biochemical firefly luciferase enzyme assay for NPC (AID 624030; active = well fitted curve in the direction sought with a large enough effect; an effect the other way counts as inactive or inconclusive;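 also: purified P. pyralis luciferase at 10 nM with luciferin and ATP substrate; nearly all actives have a fitted effect of over 70% in size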)
# How it was run: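 Direct inhibition of firefly luciferase enzyme (10 nM final, 50 mM Tris Acetate) assessed by luminescence within 5 minutes. Percent activity scaled between DMSO and PTC124 positive control, with concentration-effect curves classified by fit quality and response.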
# [12] = S16 Schwann cell viability assay (CellTiter-Glo assay) (AID 624031; active = well fitted curve in the direction sought with a large enough effect; an effect the other way counts as inactive or inconclusive;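 also: cellular ATP luminescence as a viability measure; nearly all actives have a fitted effect of over 70% in size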)
# How it was run: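 Untransfected S16 rat Schwann cells; compound 24 h, 37 °C/5% CO2; CellTiter-Glo ATP luminescence. % activity vs no-cell wells and DMSO controls (0%); concentration-effect curves classed by r2, response magnitude, activity.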
# [13] = qHTS profiling for inhibitors of Plasmodium falciparum proliferation (AID 504749; active = well fitted curve in the direction sought with a large enough effect; an effect the other way counts as inactive or inconclusive; also: nearly all actives have a fitted effect of over 60% in size); conditions: P. falciparum in erythrocytes, SYBR Green DNA, 72 h, at 12.8 µM (top of the series)
# How it was run: (§1)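 Three-day growth assay of blood-stage parasites in erythrocytes (0.3% parasitemia, 2.5% hematocrit) at 37 C, 5% CO2, quantified by SYBR Green DNA staining after overnight detergent lysis.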
# C2A = experiment: as above; conditions: P. falciparum in erythrocytes, SYBR Green DNA, 72 h; series mostly up to 12.8 µM
# How it was run: as §1
# CP191 = experiment: as above; conditions: P. falciparum in erythrocytes, SYBR Green DNA, 72 h; series mostly up to 12.8 µM
# How it was run: as §1
# CP250 = experiment: as above; conditions: P. falciparum in erythrocytes, SYBR Green DNA, 72 h; series mostly up to 12.8 µM
# How it was run: as §1
# FAB9 = experiment: as above; conditions: P. falciparum in erythrocytes, SYBR Green DNA, 72 h; series mostly up to 12.8 µM
# How it was run: as §1
# JCK = experiment: as above; conditions: P. falciparum in erythrocytes, SYBR Green DNA, 72 h; series mostly up to 12.8 µM
# How it was run: as §1
# SC27B = experiment: as above; conditions: P. falciparum in erythrocytes, SYBR Green DNA, 72 h; series mostly up to 12.8 µM
# How it was run: as §1
# [14] = biological target: Glucocorticoid receptor (Homo sapiens) (UniProt P04150); experiment: GR-EFC Redistribution (AID 451; calls by dose curve; also: potency is read from the fitted curve at half-maximal effect); conditions: CHO-K1 GR-EFC translocation, beta-gal luminescence, 2 h
# How it was run: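 Translocation of GR-ED fusion to nuclear EA restores b-gal, read by luminescence after 1 h room-temperature detection. Engineered CHO-K1 biosensor cells, 1,000/well, exposed 2 h at 37 C to titrations up to 46 uM final.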
# [15] = measured here: cell count channel max response
# [16] = measured here: lipid channel max response
# Sequence of Cytochrome P450 1A2 (Homo sapiens) (P05177 whole entry, looked up): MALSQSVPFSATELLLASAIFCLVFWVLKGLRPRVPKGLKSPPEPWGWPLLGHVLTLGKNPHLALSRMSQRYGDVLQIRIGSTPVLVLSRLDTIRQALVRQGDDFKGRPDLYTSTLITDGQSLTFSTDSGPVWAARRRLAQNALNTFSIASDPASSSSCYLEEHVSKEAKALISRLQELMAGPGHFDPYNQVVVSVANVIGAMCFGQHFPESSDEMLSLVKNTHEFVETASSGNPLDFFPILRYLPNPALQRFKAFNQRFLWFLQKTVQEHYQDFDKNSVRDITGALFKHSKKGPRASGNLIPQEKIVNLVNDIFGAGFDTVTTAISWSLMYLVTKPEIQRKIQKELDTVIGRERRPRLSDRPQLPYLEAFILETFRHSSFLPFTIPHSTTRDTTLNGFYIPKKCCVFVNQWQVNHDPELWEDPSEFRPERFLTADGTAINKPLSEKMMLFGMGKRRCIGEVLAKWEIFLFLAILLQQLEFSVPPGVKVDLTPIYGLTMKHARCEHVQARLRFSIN
# Sequence of Glucocorticoid receptor (Homo sapiens) (P04150 whole entry, looked up, the tested form may be a part): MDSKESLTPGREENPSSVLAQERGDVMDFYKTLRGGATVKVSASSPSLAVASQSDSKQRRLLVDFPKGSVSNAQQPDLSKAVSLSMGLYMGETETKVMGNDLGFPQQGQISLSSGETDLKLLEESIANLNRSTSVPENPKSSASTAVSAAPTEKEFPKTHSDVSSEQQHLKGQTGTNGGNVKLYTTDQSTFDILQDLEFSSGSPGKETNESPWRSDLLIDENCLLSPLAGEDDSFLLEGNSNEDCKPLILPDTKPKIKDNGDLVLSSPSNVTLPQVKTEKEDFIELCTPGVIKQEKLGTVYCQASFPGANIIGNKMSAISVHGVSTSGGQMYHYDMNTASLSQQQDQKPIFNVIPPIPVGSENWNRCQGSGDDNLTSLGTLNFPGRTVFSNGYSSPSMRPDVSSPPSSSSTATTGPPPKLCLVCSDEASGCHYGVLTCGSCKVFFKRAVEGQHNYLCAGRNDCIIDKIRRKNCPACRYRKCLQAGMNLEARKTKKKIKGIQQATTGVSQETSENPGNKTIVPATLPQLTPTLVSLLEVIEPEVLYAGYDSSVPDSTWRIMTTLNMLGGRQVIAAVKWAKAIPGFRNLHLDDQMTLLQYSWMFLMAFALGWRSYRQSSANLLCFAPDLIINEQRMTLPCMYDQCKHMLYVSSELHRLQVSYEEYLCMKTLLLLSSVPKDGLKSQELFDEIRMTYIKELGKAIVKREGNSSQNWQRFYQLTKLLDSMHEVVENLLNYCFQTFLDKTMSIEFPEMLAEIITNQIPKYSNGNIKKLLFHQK
# Sequence of Ubiquitin carboxyl-terminal hydrolase 1 (Homo sapiens) (O94782 whole entry, looked up): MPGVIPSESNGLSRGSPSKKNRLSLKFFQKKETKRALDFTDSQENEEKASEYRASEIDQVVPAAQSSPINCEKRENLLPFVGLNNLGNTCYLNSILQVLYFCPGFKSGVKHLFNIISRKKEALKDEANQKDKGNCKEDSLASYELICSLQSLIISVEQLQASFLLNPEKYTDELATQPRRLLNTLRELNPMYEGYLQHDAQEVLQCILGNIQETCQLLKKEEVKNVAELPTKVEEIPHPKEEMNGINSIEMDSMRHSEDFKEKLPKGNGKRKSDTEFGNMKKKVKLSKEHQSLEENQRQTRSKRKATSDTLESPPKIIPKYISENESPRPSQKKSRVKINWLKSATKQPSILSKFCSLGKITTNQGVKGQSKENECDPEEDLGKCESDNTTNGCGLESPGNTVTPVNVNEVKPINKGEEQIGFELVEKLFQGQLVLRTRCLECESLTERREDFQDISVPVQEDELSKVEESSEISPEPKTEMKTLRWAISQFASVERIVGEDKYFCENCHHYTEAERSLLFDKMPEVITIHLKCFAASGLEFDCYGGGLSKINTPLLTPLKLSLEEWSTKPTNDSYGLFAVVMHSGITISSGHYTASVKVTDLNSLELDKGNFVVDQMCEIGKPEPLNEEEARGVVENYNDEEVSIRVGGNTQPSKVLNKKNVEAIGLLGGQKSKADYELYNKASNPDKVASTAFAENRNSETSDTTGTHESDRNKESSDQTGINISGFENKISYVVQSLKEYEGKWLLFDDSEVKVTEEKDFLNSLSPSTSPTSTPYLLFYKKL
# Sequence of 3',5'-cyclic-AMP phosphodiesterase 4B (Homo sapiens) (Q07343 whole entry, looked up): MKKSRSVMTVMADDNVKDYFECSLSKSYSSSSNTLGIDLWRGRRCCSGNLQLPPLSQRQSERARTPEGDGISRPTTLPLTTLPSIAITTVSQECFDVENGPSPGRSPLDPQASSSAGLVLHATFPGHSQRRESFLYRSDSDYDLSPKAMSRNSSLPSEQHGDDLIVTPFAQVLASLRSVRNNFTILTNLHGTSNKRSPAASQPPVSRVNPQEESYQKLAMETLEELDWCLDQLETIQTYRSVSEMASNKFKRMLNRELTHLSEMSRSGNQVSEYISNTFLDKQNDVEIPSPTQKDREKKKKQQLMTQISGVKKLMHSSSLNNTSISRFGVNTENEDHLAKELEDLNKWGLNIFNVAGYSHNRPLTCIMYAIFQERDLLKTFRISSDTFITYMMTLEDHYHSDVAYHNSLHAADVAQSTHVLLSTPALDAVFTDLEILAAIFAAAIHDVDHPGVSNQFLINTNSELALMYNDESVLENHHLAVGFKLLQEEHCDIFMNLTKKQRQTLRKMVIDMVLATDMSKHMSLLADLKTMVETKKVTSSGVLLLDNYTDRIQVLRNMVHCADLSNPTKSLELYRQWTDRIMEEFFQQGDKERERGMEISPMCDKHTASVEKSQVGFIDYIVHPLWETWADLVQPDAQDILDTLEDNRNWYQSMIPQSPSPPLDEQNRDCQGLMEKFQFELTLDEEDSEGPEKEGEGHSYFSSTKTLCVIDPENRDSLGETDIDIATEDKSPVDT
# Sequence of ATP-dependent 6-phosphofructokinase (Trypanosoma brucei brucei) (O15648 whole entry, looked up): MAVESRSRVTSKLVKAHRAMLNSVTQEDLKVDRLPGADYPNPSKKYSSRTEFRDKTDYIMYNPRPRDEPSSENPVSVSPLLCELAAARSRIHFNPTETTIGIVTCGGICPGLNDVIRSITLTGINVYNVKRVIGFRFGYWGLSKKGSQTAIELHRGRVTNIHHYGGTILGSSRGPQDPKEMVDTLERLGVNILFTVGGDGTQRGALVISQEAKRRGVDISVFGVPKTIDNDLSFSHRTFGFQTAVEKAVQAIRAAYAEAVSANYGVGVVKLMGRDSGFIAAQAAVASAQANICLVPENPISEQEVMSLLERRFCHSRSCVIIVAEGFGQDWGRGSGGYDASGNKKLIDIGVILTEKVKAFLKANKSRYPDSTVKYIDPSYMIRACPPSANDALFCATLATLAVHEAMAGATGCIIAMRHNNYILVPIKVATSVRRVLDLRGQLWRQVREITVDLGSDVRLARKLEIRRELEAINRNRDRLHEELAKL
# Sequence of Luciferin 4-monooxygenase (Photinus pyralis) (P08659 whole entry, looked up): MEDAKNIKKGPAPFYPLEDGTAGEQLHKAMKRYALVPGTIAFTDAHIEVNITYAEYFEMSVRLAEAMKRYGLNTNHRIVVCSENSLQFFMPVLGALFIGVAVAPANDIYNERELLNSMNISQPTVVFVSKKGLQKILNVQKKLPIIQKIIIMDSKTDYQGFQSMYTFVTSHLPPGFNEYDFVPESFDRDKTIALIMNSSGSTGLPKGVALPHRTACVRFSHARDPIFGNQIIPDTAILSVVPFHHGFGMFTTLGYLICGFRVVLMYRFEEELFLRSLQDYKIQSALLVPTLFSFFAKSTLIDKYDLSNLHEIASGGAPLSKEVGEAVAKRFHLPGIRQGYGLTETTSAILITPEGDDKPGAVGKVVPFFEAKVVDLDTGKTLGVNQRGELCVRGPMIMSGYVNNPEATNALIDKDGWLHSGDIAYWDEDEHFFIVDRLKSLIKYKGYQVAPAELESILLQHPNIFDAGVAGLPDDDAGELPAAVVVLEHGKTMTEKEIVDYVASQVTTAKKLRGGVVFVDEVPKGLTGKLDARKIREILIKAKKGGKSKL
smiles,measurement,setting,value
Cc1cccc(C)c1NC(=O)[C@H](C)N,outcome,[1],inactive
same,Potency,[2],inactive
same,"activity change, negative = inhibition",[3],-7.54% (inactive)
same,outcome,[4],inactive
same,Potency,[5],> 20.6 µM (inactive)
same,Potency,[6],inactive
same,outcome,[7],inactive
same,"activity change, negative = inhibition",[8]; at 25.7 µM (top of the series),-1.94% (inactive)
same,max response,[8]; [15],-3.54%
same,max response,[8]; [16],-7.81%
same,outcome,[9],inactive
same,Potency,[10],inactive
same,Potency,[11],inactive
same,outcome,[12],inactive
same,"activity, negative = inhibition",[13]; parasite line A,7.15% (inactive)
same,"activity, negative = inhibition",[13]; parasite line B,10.5% (inactive)
same,Potency,C2A,inactive
same,Potency,CP191,inactive
same,Potency,CP250,inactive
same,Potency,FAB9,inactive
same,Potency,JCK,inactive
same,Potency,SC27B,inactive
CCC(=O)O[C@@]1(C(=O)CCl)[C@@H](C)C[C@@H]2[C@H]3CCC4=CC(=O)C=C[C@@]4(C)[C@]3(F)[C@@H](O)C[C@@]21C,outcome,[1],inactive
same,Potency,[2],inactive
same,"activity change, negative = inhibition",[3],-1.76% (inactive)
same,outcome,[4],inactive
same,Potency,[14],< 5.9e-06 µM (active)
same,Potency,[6],inactive
same,outcome,[7],inactive
same,"activity change, negative = inhibition",[8]; at 25.7 µM (top of the series),-3.93% (inactive)
same,max response,[8]; [15],-18.1%
same,max response,[8]; [16],-15.8%
CN(C)c1ccc(O)c2c1C[C@H]1C[C@H]3[C@@H](N(C)C)C(=O)C(C(N)=O)=C(O)[C@]3(O)C(=O)C1=C2O,outcome,[1],inactive
same,Potency,[2],inactive
same,"activity change, negative = inhibition",[3],12.2% (inactive)
same,outcome,[4],inactive
same,Potency,[5],> 20.6 µM (inactive)
same,Potency,[14],> 20.6 µM (inactive)
same,Potency,[6],inactive
same,outcome,[7],inactive
same,"activity change, negative = inhibition",[8]; at 25.7 µM (top of the series),-0.929% (inactive)
same,max response,[8]; [15],2.32%
same,max response,[8]; [16],0.719%
C[C@@H]1CCc2cc(F)cc3c(=O)c(C(=O)O)cn1c23,outcome,[1],inactive
same,Potency,[2],12.6 µM (active)
same,"activity change, negative = inhibition",[3],7.91% (inactive)
same,outcome,[4],inactive
same,Potency,[14],> 20.6 µM (inactive)
same,Potency,[6],inactive
same,outcome,[7],inactive
same,"activity change, negative = inhibition",[8]; at 25.7 µM (top of the series),-0.0799% (inactive)
same,max response,[8]; [15],-3%
same,max response,[8]; [16],-1.83%
same,Potency,[10],inactive
CO[C@H]1[C@H](O[C@H]2O[C@@H](C)[C@@H](O[C@@H]3C[C@](C)(O)[C@H](OC(=O)CC(C)C)[C@H](C)O3)[C@@H](N(C)C)[C@@H]2O)[C@@H](CC=O)C[C@@H](C)[C@@H](O)/C=C\C=C/C[C@@H](C)OC(=O)C[C@H]1OC(C)=O,outcome,[1],inactive
same,Potency,[2],inactive
same,"activity change, negative = inhibition",[3],-0.256% (inactive)
same,outcome,[4],inactive
same,Potency,[14],> 20.6 µM (inactive)
same,Potency,[6],inactive
same,outcome,[7],inactive
same,"activity change, negative = inhibition",[8]; at 25.7 µM (top of the series),-3.13% (inactive)
same,max response,[8]; [15],-10.5%
same,max response,[8]; [16],-14%
same,outcome,[9],inactive
same,Potency,[11],inactive
same,outcome,[12],inactive
same,Potency,FAB9,inactive
same,Potency,JCK,inactive
same,Potency,SC27B,inactive
CC(C)(N=NC(C)(C)C(=N)N)C(=N)N,outcome,[1],inactive
same,Potency,[2],inactive
same,"activity change, negative = inhibition",[3],3.21% [at 7.69 µM] (inactive)
same,outcome,[4],inactive
same,Potency,[5],> 46 µM (inactive)
same,Potency,[14],> 9.22 µM (inactive)
same,Potency,[6],inactive
same,outcome,[7],inactive
same,"activity change, negative = inhibition",[8]; at 57.5 µM (top of the series),6.18% (inactive)
same,max response,[8]; [15],-8.52%
same,max response,[8]; [16],0.846%
same,Potency,[10],inactive
